The text below walks through data of PubChem BioAssay.

The test system of test [1] is PRMT1 (protein arginine N-methyltransferase 1). Description: small molecules binding arginine methyltransferase PRMT1 – biochemical, small-molecule microarray, 635 nm fluorescence, primary screen (AID 1088).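 Note: binding of Prmt1 protein to compounds spotted on small-molecule microarray slides.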 As to conditions: higher = more signal.
Test [2] is described as follows: growth effects on S. cerevisiae YJM789 – YJM789 clinical isolate, OD600, 24 h, basal, primary screen (AID 1089).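 Note: growth of clinical yeast isolate S. cerevisiae YJM 789 seeded 1000 cells per well; test concentration not given here.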 As to conditions: higher = more signal, called active from +8 up or from −8 down.
Test [3] in a line: S. pombe growth modifiers, basal conditions – strain 972, OD600, 24 h, no modulator, primary screen (AID 1090).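 Note: basal condition with compound alone and no growth modifier present; test concentration not given here.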 As to conditions: S. pombe 972 growth, higher = more signal, called active from +8 up or from −8 down.
Test [4] in a line: budding yeast growth modifiers under rapamycin – strain BY4716, OD600, 96 h, primary screen (AID 1091). Note: test concentration not given here. Particulars: S. cerevisiae BY4716 + rapamycin, higher = more signal, called active from +8 up or from −8 down.
Test [5] addresses Torsin-1A-interacting protein 2 (Homo sapiens) (UniProt Q8NFQ8). Description: small molecules binding lysate-expressed LULL1 – cell lysate, human LULL1 lysate, 635/667 nm fluorescence, primary screen (AID 1092).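 Note: probe is lysate of COS7 cells overexpressing human LULL1; score merges per-feature 667 nm fluorescence with signal-to-noise.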 As to conditions: small-molecule microarray, hLULL1 lysate binding, 635 nm fluorescence; higher = more signal.
Test [6] can be described thus: optical density change of DRC41 E. coli – strain DRC41, OD650, 24 h, E. coli filamentation project, primary screen (AID 1093).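 Note: MC1000 strain lacking acrAB efflux and sulA so SOS filamentation is blocked; test concentration not given here.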 Particulars: E. coli DRC41 growth, higher = more signal, called active from +8 up or from −8 down.
A short description of test [7]: probe aLefty2 binding to arrayed compounds – biochemical, biotinylated probe, 635/667 nm fluorescence, primary screen (AID 1094).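 Note: score merges spot fluorescence near 667 nm with spot signal-to-noise ratio.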 As to conditions: small-molecule microarray, higher = more signal.
In test [8] the test system is Noggin (protein binding on small-molecule microarray). Description: small molecules binding Noggin protein – biochemical, 635/667 nm fluorescence, primary screen (AID 1095).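 Note: score merges 667 nm feature fluorescence with signal to noise over triplicate slides.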 Particulars: 635 nm fluorescence, higher = more signal.
Test [9] has as its target Neurogenic locus notch homolog protein 3 (Homo sapiens) (UniProt Q9UM47). Description: small molecules binding NOTCH3 protein – biochemical, 635/667 nm fluorescence, primary screen (AID 1096). As to conditions: small-molecule microarray, 635 nm fluorescence, higher = more signal.
Test [10] can be described thus: probe aEGFR binding to arrayed compounds – biochemical, biotinylated probe, 635/667 nm fluorescence, primary screen (AID 1097).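 Note: probe is a biotinylated anti-EGFR antibody binding compounds printed on slides; score combines fluorescence near 667 nm and signal to noise of each spot.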 Particulars: small-molecule microarray, higher = more signal.

Active and inactive are the calls of the source.

Sequence of Neurogenic locus notch homolog protein 3 (Homo sapiens) (Q9UM47 whole entry, looked up): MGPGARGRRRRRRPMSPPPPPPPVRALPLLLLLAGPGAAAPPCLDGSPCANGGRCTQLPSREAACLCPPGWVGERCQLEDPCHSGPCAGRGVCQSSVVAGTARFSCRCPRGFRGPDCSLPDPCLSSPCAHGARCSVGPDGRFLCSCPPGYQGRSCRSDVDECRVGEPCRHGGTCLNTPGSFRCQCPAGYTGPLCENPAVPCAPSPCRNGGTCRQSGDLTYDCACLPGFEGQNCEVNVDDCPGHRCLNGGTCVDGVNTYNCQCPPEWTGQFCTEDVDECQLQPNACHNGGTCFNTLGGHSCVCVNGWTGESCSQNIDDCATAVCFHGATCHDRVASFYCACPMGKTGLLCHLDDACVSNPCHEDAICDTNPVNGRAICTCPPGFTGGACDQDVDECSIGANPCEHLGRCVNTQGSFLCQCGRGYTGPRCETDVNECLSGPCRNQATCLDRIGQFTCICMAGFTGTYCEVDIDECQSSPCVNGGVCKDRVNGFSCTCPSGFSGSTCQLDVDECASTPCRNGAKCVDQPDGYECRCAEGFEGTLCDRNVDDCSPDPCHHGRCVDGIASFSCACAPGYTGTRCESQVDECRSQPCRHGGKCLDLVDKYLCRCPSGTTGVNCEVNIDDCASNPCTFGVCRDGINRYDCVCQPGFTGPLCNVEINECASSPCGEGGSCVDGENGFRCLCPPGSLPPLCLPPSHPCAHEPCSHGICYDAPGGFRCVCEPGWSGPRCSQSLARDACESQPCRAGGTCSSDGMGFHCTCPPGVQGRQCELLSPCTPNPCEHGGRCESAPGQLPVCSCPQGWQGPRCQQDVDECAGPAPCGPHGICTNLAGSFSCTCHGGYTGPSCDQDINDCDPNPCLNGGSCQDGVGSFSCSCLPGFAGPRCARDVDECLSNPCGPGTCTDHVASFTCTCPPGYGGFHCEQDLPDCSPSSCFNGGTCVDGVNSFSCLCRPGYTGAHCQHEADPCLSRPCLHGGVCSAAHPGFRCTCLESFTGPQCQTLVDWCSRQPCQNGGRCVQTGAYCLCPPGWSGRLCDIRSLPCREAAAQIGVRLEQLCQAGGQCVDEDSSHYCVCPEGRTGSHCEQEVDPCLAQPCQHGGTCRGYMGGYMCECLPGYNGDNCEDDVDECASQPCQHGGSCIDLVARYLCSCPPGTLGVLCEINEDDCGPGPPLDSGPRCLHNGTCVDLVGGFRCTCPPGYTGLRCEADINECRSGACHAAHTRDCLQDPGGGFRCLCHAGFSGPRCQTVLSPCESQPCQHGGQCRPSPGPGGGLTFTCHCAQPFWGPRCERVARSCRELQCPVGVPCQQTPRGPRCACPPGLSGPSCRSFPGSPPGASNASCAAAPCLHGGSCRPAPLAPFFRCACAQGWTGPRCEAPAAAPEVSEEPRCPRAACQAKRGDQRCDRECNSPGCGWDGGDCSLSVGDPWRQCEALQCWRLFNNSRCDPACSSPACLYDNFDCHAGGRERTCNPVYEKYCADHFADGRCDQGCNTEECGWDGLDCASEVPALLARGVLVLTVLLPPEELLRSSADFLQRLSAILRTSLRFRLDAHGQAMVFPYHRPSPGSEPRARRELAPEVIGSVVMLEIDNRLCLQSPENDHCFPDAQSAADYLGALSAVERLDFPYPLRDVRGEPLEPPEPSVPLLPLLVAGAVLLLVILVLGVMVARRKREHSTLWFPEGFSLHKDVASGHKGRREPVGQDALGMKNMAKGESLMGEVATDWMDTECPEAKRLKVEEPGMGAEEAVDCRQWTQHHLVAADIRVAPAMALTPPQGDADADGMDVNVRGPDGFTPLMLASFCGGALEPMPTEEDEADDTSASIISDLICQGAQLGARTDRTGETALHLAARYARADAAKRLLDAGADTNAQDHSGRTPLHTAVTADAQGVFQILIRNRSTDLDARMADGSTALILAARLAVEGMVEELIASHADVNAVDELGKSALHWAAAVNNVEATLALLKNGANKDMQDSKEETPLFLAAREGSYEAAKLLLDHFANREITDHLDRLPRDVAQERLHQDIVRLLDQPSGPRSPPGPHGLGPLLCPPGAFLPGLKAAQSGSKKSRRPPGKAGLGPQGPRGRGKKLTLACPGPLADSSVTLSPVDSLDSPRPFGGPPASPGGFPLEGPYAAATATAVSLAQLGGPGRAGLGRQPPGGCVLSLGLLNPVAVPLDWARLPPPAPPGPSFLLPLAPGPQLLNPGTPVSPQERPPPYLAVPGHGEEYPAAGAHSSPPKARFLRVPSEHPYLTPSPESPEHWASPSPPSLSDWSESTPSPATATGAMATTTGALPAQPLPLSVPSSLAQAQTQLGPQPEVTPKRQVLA
Sequence of Torsin-1A-interacting protein 2 (Homo sapiens) (Q8NFQ8 whole entry, looked up): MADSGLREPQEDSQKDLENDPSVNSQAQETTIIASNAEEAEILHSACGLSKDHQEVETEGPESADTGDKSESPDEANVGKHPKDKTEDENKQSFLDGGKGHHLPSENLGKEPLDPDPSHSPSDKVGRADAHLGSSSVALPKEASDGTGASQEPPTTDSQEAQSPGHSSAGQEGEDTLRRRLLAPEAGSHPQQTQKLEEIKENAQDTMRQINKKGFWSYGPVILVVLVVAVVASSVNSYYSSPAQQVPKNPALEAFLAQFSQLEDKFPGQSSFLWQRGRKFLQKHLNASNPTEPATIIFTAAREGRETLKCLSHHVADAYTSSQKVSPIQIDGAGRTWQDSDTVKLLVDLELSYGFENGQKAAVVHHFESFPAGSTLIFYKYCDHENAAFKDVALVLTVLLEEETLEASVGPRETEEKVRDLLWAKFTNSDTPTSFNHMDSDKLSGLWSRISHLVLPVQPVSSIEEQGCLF

Turning to `C=CCOC(=O)[C@H]1[C@@H]2C(=O)O[C@@H](c3ccccc3)[C@@H](c3ccccc3)N2[C@@H](c2ccc(OCCOC(=O)[C@H]3C[C@H]4C(=O)N[C@@H](CC(C)C)C(=O)N4[C@H]3c3ccc(O)cc3)cc2)[C@]12C(=O)Nc1ccc(I)cc12`, the composite z-score in [1] is 1.54; in [5], 2.62; in [7], -0.282; in [8] it was 1.67; in test [9], 1.12; in test [10], 0.0423. In addition, the z-score is 1 (inactive) in test [2], -1.4 (inactive) in test [3], 0.333 (inactive) in test [4] and -1.13 (inactive) in test [6].
Take `COc1cc2c(cc1O)C(C1CC1)N(Cc1cc3c(cc1Br)OCO3)CC2` (stereo not given): the composite z-score is -0.221 in test [1]; 1.61 in test [5]; -0.209 in [7]; -0.774 in test [8]; -0.346 in test [9]; -0.363 in test [10]. Moreover, the z-score was 0.19 (inactive) in test [2], -3.12 (inactive) in test [3], -0.24 (inactive) in test [4] and -1.91 (inactive) in test [6].
For the compound `O=C1NC(=O)C2C1C=CC(C(O)Cc1ccccc1)N2Nc1ccc(Cl)cc1Cl` (stereo not given), the composite z-score in test [1] is -0.403; in test [5] it was 3.21; in test [7] it was -0.0134; in test [8], -0.49; in test [9], 0.332; in test [10] it was -0.096. The z-score is -4.33 (inactive) in test [2], -1.51 (inactive) in [3], -0.125 (inactive) in test [4] and 0.177 (inactive) in test [6].
Consider `C=CCNC(=O)[C@H]1[C@@H]2C(=O)O[C@@H](c3ccccc3)[C@@H](c3ccccc3)N2[C@@H](c2ccc(OCCO)cc2)[C@]12C(=O)N(C(=O)OCCOC)c1ccccc12`, for which the composite z-score in [1] worked out at 1.54; in test [5] it was 3.07; in test [7], 0.0316; in test [8], 1.09; in test [9], 1.04; in [10] it was 0.107. The z-score is 2.07 (inactive) in test [2], 0.0313 (inactive) in [3], 4.62 (inactive) in test [4] and 0.909 (inactive) in test [6].
With `COc1cc2c(cc1O)C=[N+](Cc1cccc(OC(F)(F)F)c1)CC2`, the composite z-score in [1] was 0.224; in test [5], 0.319; in [7] it was -0.103; in test [8] it was -0.0304; in test [9], -0.0987; in [10], -0.171. Also, the z-score in [2] was -1.65 (inactive); in test [3], -3.24 (inactive); in test [4], -1.98 (inactive); in test [6], -1.31 (inactive).
Turning to `O=C1O[C@@H](c2ccccc2)[C@@H](c2ccccc2)N2[C@@H](c3ccc(OCCO)cc3)[C@]3(C(=O)Nc4ccccc43)[C@@H](C(=O)NC[C@H](O)c3ccccc3)[C@H]12`, the composite z-score in test [1] is 1.35; in test [5], 2.44; in [7], 0.161; in test [8] it was 0.457; in test [9], 0.488; in test [10], 0.174. Further, the z-score in test [2] was 1.63 (inactive); in test [3], 1.59 (inactive); in [4], 4.14 (inactive); in test [6], -0.46 (inactive).
Consider `O=C(NCc1ccccc1)[C@@H]1c2ccccc2C(=O)N(CC23CC4CC(CC(C4)C2)C3)[C@H]1c1ccc(CO)cc1`, for which the composite z-score in test [1] is 1.55; in test [5], 2.9; in [7] it was -0.225; in test [8] it was 1.72; in test [9], 1.05; in [10] it was -0.137. Further, the z-score is -0.52 (inactive) in [2], -0.0538 (inactive) in test [3], 0.988 (inactive) in [4] and -0.668 (inactive) in test [6].
With `C=CC[C@@]1(C(N)=O)N=C(c2ccc(OCCCO)cc2)O[C@@H]1c1ccccc1CN=[N+]=[N-]`, the composite z-score in test [1] amounted to 0.867; in test [5], 3.77; in test [7], 0.444; in test [8] it was 0.174; in test [9], 0.638; in test [10], 0.0651. Further, the z-score in test [2] was -0.884 (inactive); in test [3], -0.398 (inactive); in [4] it was -0.512 (inactive); in test [6], 0.0086 (inactive).
With `CCCC#C[Si](O[C@H](CC)c1cn([C@H](CO)Cc2ccccc2)nn1)(C(C)C)C(C)C`, the composite z-score in test [1] was 0.869; in test [5], 1.48; in test [7], 0.0166; in [8], 0.681; in [9], 0.584; in [10] it was -0.0563. The z-score is -0.843 (inactive) in [2], -10.7 (active) in [3], -2.6 (inactive) in test [4] and 0.858 (inactive) in test [6].
For `O=C(NCC(F)(F)F)[C@@H]1c2ccccc2C(=O)N(C2CCCCC2)[C@H]1c1ccc(CO)cc1`, the composite z-score in test [1] is 0.311; in test [5] it was 1.76; in test [7], -0.117; in [8], 0.276; in test [9], 0.254; in test [10], -0.0987. The z-score in test [2] was 0.936 (inactive); in test [3], 0.372 (inactive); in [4], 0.963 (inactive); in test [6] it was 0.674 (inactive).
As to `CN(C)C(=O)[C@]1(Cc2ccccc2CN=[N+]=[N-])N=C(c2ccc(OCCCO)cc2)O[C@@H]1c1ccccc1CN=[N+]=[N-]`, the composite z-score stood at 1.56 in test [1]; 3.59 in test [5]; 0.0112 in [7]; 1.18 in test [8]; 1.11 in test [9]; 0.0816 in test [10]. In addition, the z-score in test [2] is -0.0966 (inactive); in test [3], -0.16 (inactive); in [4] it was 4.49 (inactive); in test [6], -0.255 (inactive).
As to `O=C1O[C@@H](c2ccccc2)[C@@H](c2ccccc2)N2[C@@H](c3ccccc3OCCO)[C@]3(C(=O)Nc4ccc(C#CC5=CCCCC5)cc43)[C@@H](C(=O)Nc3nc4ccccc4s3)[C@H]12`, the composite z-score is 1.56 in test [1]; 2.4 in test [5]; 0.123 in test [7]; 0.82 in test [8]; 0.993 in test [9]; 0.0224 in [10]. Further, the z-score in test [2] is 1.37 (inactive); in test [3], 1.8 (inactive); in [4] it was 2.58 (inactive); in test [6], 0.901 (inactive).
Consider `COC(=O)[C@@]1(Cc2ccccc2)[C@H]2c3cc(C(=O)N(C)C)n(CCSCCO)c3C[C@H]2CN1C(=O)c1ccccc1`, for which the composite z-score in test [1] was -0.0249; in test [5] it was 3.09; in [7], 0.172; in [8], -0.411; in [9], -0.0488; in test [10], 0.0239. Besides, the z-score in test [2] is -0.177 (inactive); in test [3], 0.536 (inactive); in test [4], -0.694 (inactive); in test [6] it was -0.842 (inactive).
On to `O=C1c2ccccc2[C@@]2(Cc3ccccc3N(CCN3CCOCC3)C2=O)[C@H](c2ccc(CO)cc2)N1Cc1ccccc1`, for which the composite z-score in [1] is 1.08; in test [5] it was 1.4; in [7], -0.156; in test [8] it was -0.0855; in test [9] it was -0.038; in [10] it was -0.172. The z-score was -0.338 (inactive) in [2], 0.047 (inactive) in [3], -1.78 (inactive) in [4] and 0.959 (inactive) in test [6].
Consider `C=CCOC(=O)[C@H]1[C@@H]2C(=O)O[C@@H](c3ccccc3)[C@@H](c3ccccc3)N2[C@@H](c2ccc(OCCOC(=O)[C@H]3C[C@H]4C(=O)N5CCC[C@H]5C(=O)N4[C@H]3c3ccc(O)cc3)cc2)[C@]12C(=O)Nc1ccccc12`, for which the composite z-score was found to be 1.54 in test [1]; 3.03 in test [5]; 0.0292 in test [7]; 0.744 in [8]; 0.938 in test [9]; 0.127 in [10]. The z-score in test [2] is 1.31 (inactive); in [3] it was 0.998 (inactive); in [4] it was 3.27 (inactive); in test [6], -0.92 (inactive).
